High-throughput results: PubChem, Milwaukee Institute for Drug Discovery
NS3h inh CB – HCV NS3 helicase inhibitors, primary screen, biochemical, fluorescence polarization, ChemBridge library; actives 1.6% (n = 16,000); inhibition, % at 100 µM; Hepatitis C virus NS3 helicase; AID 687043, 2013; NS3h Cy5-dT15 DNA binding;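 active = inhibition above the average over every tested compound plus 3 SD, cut at about 40% in these data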
Cy5 interf NS3h – Cy5 fluorescence quenchers or enhancers, artefact control for HCV NS3 helicase inhibitor project, biochemical, ChemBridge library, Cy5 readout; Cy5-dT15 DNA with NS3h, fluorescence interference; actives lie on both sides; signal over control mean, under 1 quenches; fluorescence interference ratio at 100 µM; actives 6% (n = 16,000); AID 720488, 2013;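 active = compound fluorescence over control fluorescence at most 0.8, a quencher, or at least a set upper limit, an enhancer; inactive = ratio between 0.8 and the set upper limit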
NS3h confirm – HCV NS3 helicase inhibitors, retest, confirmation, biochemical, fluorescence polarization, ChemBridge library | shares compounds with NS3h inh CB | NS3h binding to Cy5-dT15 DNA | inhibition, % at 100 µM | actives 20% (n = 240);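 active = percent inhibition of 50% or more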
SSB FP counter – E. coli SSB-DNA binding inhibitors, counter-screen for HCV NS3 helicase inhibitor project, biochemical, fluorescence polarization, selected ChemBridge compounds; shares compounds with NS3h inh CB; E. coli SSB binding Cy5-dT15; inhibition, % at 100 µM; actives 40% (n = 240); AID 720486, 2013;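 active = inhibition of at least 50%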;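 note: displacers lower Cy5 polarization so higher inhibition means more SSB displaced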
Target sequence (P0AGE0 whole entry, looked up): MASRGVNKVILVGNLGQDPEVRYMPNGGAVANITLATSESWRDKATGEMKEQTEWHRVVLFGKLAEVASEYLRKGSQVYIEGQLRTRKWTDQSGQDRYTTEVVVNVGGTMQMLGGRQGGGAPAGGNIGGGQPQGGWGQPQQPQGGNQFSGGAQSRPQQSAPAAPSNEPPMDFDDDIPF
Cy5 SSB interf – Cy5 fluorescence interference with SSB-bound oligo, artefact control for HCV NS3 helicase inhibitor project, biochemical, E. coli SSB, selected ChemBridge compounds | shares compounds with NS3h inh CB | Cy5-dT15/E. coli SSB fluorescence interference; actives lie on both sides | fluorescence interference ratio at 100 µM | actives 8% (n = 240) | AID 720487, 2013;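 active = fluorescence interference ratio at or above 1.2, signal boosting, or at or below 0.8, signal quenching; inactive = ratio between 0.8 and 1.2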;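 note: ratio of compound well signal to mean negative control signal so 1 means no effect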
Cy5 fluor confirm – Cy5-DNA-NS3h complex fluorescence interference, confirmation, artefact control for HCV NS3 helicase inhibitor project, biochemical, ChemBridge library | Cy5-dT15 DNA/NS3h fluorescence interference counterscreen | actives 44% (n = 240) | fluorescence interference ratio at 100 µM, hits read low | shares compounds with NS3h inh CB;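 active = fluorescence interference ratio at or below 0.8 quencher or at or above a set limitenhancer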;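 note: ratio of compound fluorescence to mean of negative controls so 1 means no interference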
An asterisk follows results filed as active; x = not tested or not shown. Sampled rows, rich in hits. Any-hit rate of the full collection: about 6.8%.

SMILES	NS3h inh CB	Cy5 interf NS3h	NS3h confirm	SSB FP counter	Cy5 SSB interf	Cy5 fluor confirm
CCOc1ccc(OCC)c(C2C3CCCCC=C3C(C#N)=C(N)C2(C#N)C#N)c1 (stereo not given)	8	0.91	x	x	x	x
COc1cc(C=C2C(=O)N(C)C(=O)N(C)C2=O)ccc1OCc1ccccc1Cl	5	1	x	x	x	x
Cc1c(Cl)c(C(F)(F)F)nn1CC(=O)Nc1ccccc1C(F)(F)F	2	1	x	x	x	x
Nc1c(Cl)cc(N2C(=O)C=CC2=O)cc1Cl	54*	0.96	62*	15	0.9	0.88
CCOc1ccc(N2C(=O)C=CC2=O)c([N+](=O)[O-])c1	64*	0.97	47	4	0.97	0.95
Cc1ccc(NC(=O)C(=O)NCC(C)C)cc1	10	1	x	x	x	x
O=C(Nc1ccccc1C(=O)N1CCCCC1)c1cccnc1	9	1.1	x	x	x	x
C=CCc1c(C)nc2c(C)c(-c3ccc(C)cc3)[nH]n2c1=O	20	1.1	x	x	x	x
COc1ccc(OC)c(N(CC(=O)Nc2ccc(I)cc2)S(C)(=O)=O)c1	1	0.96	x	x	x	x
O=c1[nH]c(=S)n(-c2ccccc2F)c(O)c1C=C1C=CC=N1	114*	0.57*	48	128*	0.74*	0.6*
CCOC(=O)c1c(NC(=O)/C=C/c2ccc(OC)cc2)sc2c1CCCC2	8	1	x	x	x	x
COc1ccc(/C=C2/SC(=S)N(c3cccc(C(F)(F)F)c3)C2=O)cc1	4	1	x	x	x	x
O=C(Nc1cccc(Br)c1)c1cc([N+](=O)[O-])ccc1Cl	7	1	x	x	x	x
CCN(CC)c1ccc(C=Nc2ccc(S(N)(=O)=O)cc2)c(O)c1	9	1	x	x	x	x
COC(=O)C(CC(C(=O)OC)C(=O)OC)C(=O)OC	-2	1	x	x	x	x
O=C(Nc1cccc(Cl)c1)Nc1nnc(CSCc2ccc(Cl)cc2Cl)s1	0	0.94	x	x	x	x
O=C1N=c2ccccc2=C1N=Nc1nc(O)c(-c2c(O)[nH]c3ccccc23)s1	124*	0.4*	14	32	0.76*	0.73*
Cn1c(/C=C/c2ccc(C(=O)c3ccccc3)o2)nc2ccccc21	51*	1.1	20	25	0.92	0.92
CCC(=O)Nc1nc(C)c(-c2csc(Nc3cc(C)ccn3)n2)s1	14	0.98	x	x	x	x
CCC(C)NC(=O)CN(c1ccc(F)cc1)S(=O)(=O)c1ccccc1 (stereo not given)	9	1	x	x	x	x
